GDH-TPI inh = GDH-TPI coupling enzyme inhibitors, primary screen, artefact control for M. tuberculosis FBA inhibitor project, biochemical, absorbance, full deck; GDH-TPI coupled enzyme counterscreen, NADH absorbance; inhibition, % at 4.8 µM; 1.2% of 360,000 active; AID 588335, 2011; in the data active means inhibition above about 30%;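 further: 0% = DMSO wells and 100% = wells lacking the enzyme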
Yp Topo-I inh = Yersinia pestis topoisomerase I inhibitors, primary screen, biochemical, cleavage product accumulation, plate reader, single point. DNA topoisomerase I (Yersinia pestis CO92). Y. pestis Topo-I cleavage product accumulation. 0.064% of 360,000 active. activity, % at 10 µM. AID 504884, 2011; in the data active means activity above about 50%, passing the limit was not always enough
PrPC surface inh = inhibitors of human cell surface prion protein PrPC, primary screen, cell-based, TR-FRET. TR-FRET read-out. inhibition, % at 13.8 µM. 0.43% of 370,000 active. AID 720596, 2013; in the data active means inhibition above about 24%; further: 0% = median of the test wells and 100% = reference compound wells
TcdB inh = TcdB glycohydrolase inhibitors, primary screen, biochemical, single point, plate reader. Toxin B (Clostridioides difficile), P18177. TcdB glycohydrolase enzymatic assay. inhibition, % at 9.99 µM. 0.24% of 350,000 active. AID 652162, 2013; in the data active means inhibition above about 10%
Mtb FBA inh = Mtb FBA enzyme inhibitors, primary screen, biochemical, fluorescence, strain H37Rv. Fructose-bisphosphate aldolase (Mycobacterium tuberculosis (strain ATCC 25618 / H37Rv)), …. purified M. tuberculosis FBA, fluorescence read-out. inhibition, % at 1 µM. 2.3% of 360,000 active. AID 588726, 2011; in the data active means inhibition above about 27%;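 further: 0% = vehicle and 100% = reference inhibitor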
Target sequence (P9WQA3 whole entry, looked up): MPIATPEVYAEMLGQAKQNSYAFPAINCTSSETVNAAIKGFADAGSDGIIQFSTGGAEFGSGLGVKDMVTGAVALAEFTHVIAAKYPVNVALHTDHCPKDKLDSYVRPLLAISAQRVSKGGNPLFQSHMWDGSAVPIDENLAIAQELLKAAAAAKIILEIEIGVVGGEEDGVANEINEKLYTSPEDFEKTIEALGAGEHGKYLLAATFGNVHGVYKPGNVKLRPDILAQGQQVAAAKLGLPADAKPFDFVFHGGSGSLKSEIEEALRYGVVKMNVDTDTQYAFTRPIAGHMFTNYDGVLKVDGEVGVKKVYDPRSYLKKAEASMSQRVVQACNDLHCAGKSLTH
Numbers without * were called inactive; . = not tested or not shown; + = active, no number. Shown are actives, neighbours in structure and some others; about 3.2% of the full set was active somewhere.

SMILES	GDH-TPI inh	Yp Topo-I inh	PrPC surface inh	TcdB inh	Mtb FBA inh
CCC(=O)Nc1ccc2c(c1)C(=O)N(C)[C@H]1CC[C@H](CC(=O)NCc3ccccc3Cl)O[C@@H]1CO2	.	.	.	-1.1	.
CCNC(=O)/C(C#N)=C/c1c(N2CC(C)OC(C)C2)nc2ccccn2c1=O (stereo unspecified)	27.2	-4.5	-14.7	.	3.3
O=C1NC(c2ccccc2)C(C(=O)c2cccs2)C(O)(C(F)(F)F)N1 (stereo unspecified)	3.2	-2.3	-4.7	.	1.9
CCN(CC)c1ccc(CC2C(=O)N(C)C(=O)N(C)C2=O)cc1	8.6	22.9	.	.	41.6*
CN(C)CCCNc1nc(N)c([N+](=O)[O-])c(NCCO)n1	38.2*	-1.3	13.8	-0.4	-2.8
C[C@H](NC(=O)[C@H]1[C@H](CO)[C@H]2Cn3c(ccc(C4=CCCC4)c3=O)[C@H]2N1C)c1ccccc1	.	.	.	1.2	.
CNc1nnc(-c2ccc(N(C)C)cc2)s1	45.8*	-3.6	-4.0	.	+
CN(C)C(=O)C[C@H]1CC[C@H]2[C@@H](COc3ccc(NC(=O)C4CCOCC4)cc3C(=O)N2C)O1	.	.	.	0.5	.
CCCNC(=O)C[C@H]1C[C@H]2c3cc(NC(=O)COC)ccc3O[C@H]2[C@@H](CO)O1	.	.	.	-1.4	.
COc1ccc(OCC(O)CN2CCC(CN3C(=O)c4cccc5cccc(c45)C3=O)CC2)cc1 (stereo unspecified)	45.2*	13.8	-26.7	2.4	22.6
O=C(N/N=C/c1cccc([N+](=O)[O-])c1)c1ccc(Br)cc1	5.8	9.6	-4.1	10.9*	1.6
COc1ccc(/C=N/NC(=O)c2cccc(NC(=O)c3ccccc3Cl)c2)c(OC)c1	31.1*	5.2	-2.7	0.6	1.7
Cc1ccc(S(=O)(=O)Nc2ccc(Nc3nccn4c(-c5ccccc5Oc5ccccc5)cnc34)cc2)cc1	19.9	-4.0	11.3	-3.6	2.4
COc1ccc(C2CC(c3ccccc3O)=NN2c2ccccc2)cc1 (stereo unspecified)	5.9	-3.8	-3.1	0.7	4.3
C[C@@H]1CN([C@H](C)CO)S(=O)(=O)c2ccc(C#C[C@@H](C)O)cc2O[C@H]1CN(C)Cc1ccncc1	.	.	.	0.3	.
CC(C)OC(=O)CSc1nc(N)c(C#N)c(-c2cccs2)c1C#N	6.2	1.1	8.1	.	0.0
C[C@H](NC(=O)C[C@@H]1C=C[C@@H](NC(=O)C2CC2)[C@H](CO)O1)c1ccccc1	.	.	.	0.0	.
O=c1[nH]ncc(N/N=C\c2ccncc2)c1Cl	43.6*	-4.9	-12.5	-5.1	-3.9
CNC(=O)N(O)C1N(/N=C/c2cccs2)C(=S)SC1(C)C (stereo unspecified)	22.8	-2.0	-2.9	10.2*	1.5
CC1(C)CC(=O)C2=C(C1)Nc1ccccc1NC2c1cccnc1 (stereo unspecified)	37.3*	4.4	5.2	0.8	1.6
C=CCOc1cccc(CNc2ccc3[nH]c(=O)[nH]c3c2)c1	-7.6	-1.0	5.1	23.9*	8.2
CCOC(=O)c1ccc(-n2c(CN3CCC(C(N)=O)CC3)nc3ccc([N+](=O)[O-])cc3c2=O)cc1	14.1	6.6	-25.6	0.0	-0.3
CC1Oc2ccccc2N(CC(=O)NCCCN2CCOCC2)C1=O (stereo unspecified)	0.0	1.9	1.8	-0.2	-0.1
Cc1cc(NS(=O)(=O)c2ccc(NC(=O)c3ccc([N+](=O)[O-])s3)cc2)nc(C)n1	31.2*	-5.0	-51.4	0.1	-0.9
COc1ccccc1CCN=C(N)NS(=O)(=O)c1ccc(F)cc1	1.0	14.1	1.9	1.0	0.5
SMILES	GDH-TPI inh	Yp Topo-I inh	PrPC surface inh	TcdB inh	Mtb FBA inh
COc1cc(C(=O)N/N=C/c2ccsc2C)cc(OC)c1OC	36.9*	-0.3	15.2	.	-0.6
Cc1cc(C)nc(NS(=O)(=O)c2ccc(N/C=C3\CCCC3=O)cc2)n1	36.8*	-1.4	-1.9	.	-0.4
O=C(Nc1ccc2c(c1)OCCO2)c1cc2ccccc2o1	5.1	4.4	10.7	10.2*	-1.7
CCOc1ccc(CCNS(=O)(=O)c2c(C)nc3scc(C)n3c2=O)cc1OCC	33.2*	-7.3	-3.5	-0.4	-0.7
Cc1ccc(S(=O)(=O)Nc2ccc3c(c2)CC(=O)N([C@@H](C)CO)C[C@@H](C)[C@@H](CN(C)S(C)(=O)=O)O3)cc1	.	.	.	0.2	.
CC(C)CC(c1nnnn1C(C)C)N1CCN(C(=O)c2ccco2)CC1 (stereo unspecified)	3.1	-9.9	-6.8	-6.3	0.9
O=C(NC1CCN(Cc2ccccc2)CC1)c1ccc2c(c1)OCCCO2	-0.4	70.2*	3.2	-1.2	3.4
COCC#Cc1cnc2c(c1)C(=O)N([C@H](C)CO)C[C@@H](C)[C@@H](CN(C)C(=O)Nc1cc(F)ccc1F)O2	.	.	.	-1.9	.
Cc1cccc(-c2ccc([C@@H]3[C@H]4CN(C(=O)Cc5ccccn5)CC(=O)N4[C@H]3CO)cc2)c1	.	.	.	-0.1	.
Cc1c(C)c2ccc(O)c(CN3CCN(C)CC3)c2oc1=O	14.0	0.9	4.5	-10.0	+
COc1ccc(/C=N/NC2=NS(=O)(=O)c3ccccc32)cc1OC(C)=O	32.4*	8.2	1.8	2.7	-1.1
CNc1ncc(C(=O)c2ccccc2)s1	27.2	-10.6	-7.3	.	-0.8
Cc1c(Cl)c(=O)oc2cc(OC(C)C)ccc12	25.4	14.6	-6.9	0.7	+
COc1cc(/C=N/Nc2ccc(C(=O)O)cc2)ccc1O	33.1*	-5.5	-3.5	2.6	2.2
CN(C)C(=O)C[C@@H]1CC[C@H]2[C@@H](COc3ccc(NC(=O)c4ccc(F)cc4)cc3C(=O)N2C)O1	.	.	.	-4.1	.
Cc1scc(C(=O)N2CCN(c3ccc(Cl)cc3)CC2)c1C	0.0	35.0	3.9	10.7*	1.0
COc1ccc2c(c1OC)C(=O)N1C2SC(C)(C)[C@H]1C(=O)NCC(C)C (stereo partly specified)	2.8	7.8	0.4	0.0	152.0*
C[C@H](CO)N1C[C@H](C)[C@@H](CN(C)CC2CCCCC2)Oc2ccc(NC(=O)Nc3ccc4c(c3)OCO4)cc2C1=O	.	.	.	-1.4	.
COCCNC(=O)CCSc1nc(-c2ccc(OC)cc2)cc(C(F)(F)F)n1	35.6*	0.4	-2.5	.	22.1
Cc1ccc(/C=N/Nc2ccc3ccccc3n2)o1	14.4	4.9	-1.8	-2.0	15.1
C[C@H]1CN([C@@H](C)CO)C(=O)c2cccc(NC(=O)c3ccc(-c4nccs4)cc3)c2O[C@@H]1CN(C)S(=O)(=O)c1ccc(Cl)cc1	.	.	.	0.0	.
CC(=O)Nc1ccc(NC(=O)COc2cc(C)cc3oc(=O)cc(C)c23)cc1	3.1	0.0	-5.2	0.7	2.0
Cc1ccc(-c2ccc3c(c2)O[C@@H](CN(C)CC2CC2)[C@@H](C)CN([C@@H](C)CO)S3(=O)=O)cc1	.	.	.	1.1	.
C[C@H](CO)N1C[C@H](C)[C@H](CN(C)Cc2ccc(C(F)(F)F)cc2)Oc2c(NC(=O)NC3CCCCC3)cccc2C1=O	.	.	.	-0.1	.
Cc1ccc(C(=O)NC(=O)OCCn2c(C)cnc2[N+](=O)[O-])cc1	16.8	6.7	-6.1	14.5*	-2.1
COc1ccc(/C(C)=N/Nc2ccc(C(=O)O)cc2)cc1OC	55.6*	-3.0	-0.4	.	3.5
